18 compounds from ChEMBL document CHEMBL3988442, “University of Dundee, Small-Polar-MMV Screening Library” (2021) can be followed below.

The target in test [1] is T1, Aspartate--tRNA(Asp/Asn) ligase (Mycobacterium tuberculosis (strain ATCC 25618 / H37Rv)) (UniProt P9WFW3). Also: in the data most compounds retested in dose-response had high values.
T1 sequence (whole entry): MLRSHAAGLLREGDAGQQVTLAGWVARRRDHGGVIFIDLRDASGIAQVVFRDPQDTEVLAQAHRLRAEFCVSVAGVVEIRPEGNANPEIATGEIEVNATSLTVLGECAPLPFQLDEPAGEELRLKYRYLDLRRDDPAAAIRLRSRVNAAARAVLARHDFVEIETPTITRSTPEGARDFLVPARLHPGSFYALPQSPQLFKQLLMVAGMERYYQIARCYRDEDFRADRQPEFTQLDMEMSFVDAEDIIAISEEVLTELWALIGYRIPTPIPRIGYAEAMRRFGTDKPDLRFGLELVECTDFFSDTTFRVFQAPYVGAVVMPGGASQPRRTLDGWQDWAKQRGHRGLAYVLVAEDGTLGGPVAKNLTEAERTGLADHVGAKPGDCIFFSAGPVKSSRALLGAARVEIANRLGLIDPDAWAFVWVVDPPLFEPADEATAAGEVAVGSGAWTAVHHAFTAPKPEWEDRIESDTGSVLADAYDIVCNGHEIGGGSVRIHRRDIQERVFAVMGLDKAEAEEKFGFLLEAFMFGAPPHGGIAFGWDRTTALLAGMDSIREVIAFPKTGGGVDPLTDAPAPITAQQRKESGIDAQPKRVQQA
The experiment in a line: Assay for Asp RNA synthetase-1 from Mycobacterium tuberculosis. Format: functional. Details: scale not given: direction of the effect not stated beside the values. The conditions noted are these: 30 µM.

Test [2] concerns the target Shiga toxin 2 (Escherichia coli O157:H7) (UniProt P09385+P09386). The experiment in a line: E. coli 0.157:H7 Shiga Toxin SOP - stx2 screening assay. Format: functional. Details: scale not given: direction of the effect not stated beside the values. The conditions noted are these: 30 µM.

In the case of `CCOCc1cccc(S(=O)(=O)N2CCSCC2)c1`, the Percent Effect in test [1] is -3.43%; in test [2], -4.15%.
For `Cc1nnc2n1CCN(Cc1csc(CC(=O)N(C)C)n1)C2`, the Percent Effect came out at 2.24% in test [1] and 5.11% in test [2].
For `O=C(c1cccn1Cc1cccs1)N1CCN(C2CC2)CC1`, the Percent Effect is -1.4% in test [1] and -1.86% in test [2].
The matching figures for `Fc1cccc(CN2CCC(c3n[nH]c4ncccc34)CC2)c1F`: -3.17% and -6.18%.
With `CNC(=O)CC1CCN(Cc2nc(-c3cccc(Cl)c3)oc2C)CC1`, the Percent Effect in test [1] was 4.32%; in test [2], -21.3%.
Regarding `O=C(c1cnccn1)N1CCOC2(CCN(Cc3ccsc3)CC2)C1`, the Percent Effect in test [1] was -1.8%; in test [2], -12.9%.
The matching figures for `COc1ccc(CN(Cc2cncn2C)CC2CCCO2)c(OC)c1` (stereo unspecified): 7.91% and 11.4%.
With `COc1cccc(CN(C)S(=O)(=O)N2CCOCC2)c1`, the Percent Effect was -0.479% in test [1] and 9.56% in test [2].
On to `Cc1cnn(CCNCc2ccc(C#N)cc2F)c1`, for which the Percent Effect in test [1] was -3.18%; in test [2], 6.24%.
For `CCc1ncc2c(n1)CN(Cc1nnc(C)o1)CC2` the same measures were -4.37% and -16.2%.
`Clc1ccccc1C1(c2ccnc(-c3ncccn3)n2)CCNCC1`: the Percent Effect in test [1] was 8.32%; in test [2] it was -34.1%.
With `Cc1cc2c(=O)n3c(nc2s1)CCN(Cc1ccncc1)CC3`, the Percent Effect in test [1] is -2.01%; in test [2], -22.9%.
For the compound `Cc1cccc(OCCC(=O)NCC(C)(C)C(N)=O)c1`, the Percent Effect in test [1] came to 0.144%; in test [2], 31.1%.
As to `CCc1noc(C(C)N2CCC(N3CCCC3)CC2)n1` (stereo unspecified), the Percent Effect is -8.83% in test [1] and -5.16% in test [2].
On to `COc1ccc(C2Nc3ccccc3C3=NCCCN32)cc1OC` (stereo unspecified), for which the Percent Effect in test [1] was 3.81%; in test [2], -2.36%.
For `CC1CCN(CCNC(=O)c2ccccc2N2CCOCC2)CC1` the same measures were 2.6% and -16.9%.
Take `CCN(C(=O)CN(C)C(c1cccc(F)c1)c1ccccn1)C1CC1` (stereo unspecified): the results for the Percent Effect in test [1] and in test [2] were -2.49% and 8.33%, respectively.
For `CCc1cc(C(=O)N2CCC(Nc3ccc(C)nn3)CC2)sc1C`, the Percent Effect in test [1] is -2.1%; in test [2] it was -27.9%.
